# Laboratory results from ChEMBL document CHEMBL3988442, “University of Dundee, Small-Polar-MMV Screening Library” (2021).
# For some assays here: Entries with a potency or affinity are not part of this list.
# Legend:
# Design in all cases: scale not given: direction of the effect not stated beside the values
# [1] = target: Protein translocase subunit SecA (Escherichia coli (strain K12)) (UniProt P10408); test: Assay to Identify E. coli SecA ATPase Inhibitors; type: functional; conditions: 30 µM
# [2] = target: T1, Ubiquitin-activating enzyme e1, putative (Leishmania donovani (strain BPK282A1)) (UniProt E9BSI1); test: Leishmania donovani Ubiquitin Activating Enzyme (LdE1); type: functional; conditions: 30 µM
# T1 sequence (whole entry): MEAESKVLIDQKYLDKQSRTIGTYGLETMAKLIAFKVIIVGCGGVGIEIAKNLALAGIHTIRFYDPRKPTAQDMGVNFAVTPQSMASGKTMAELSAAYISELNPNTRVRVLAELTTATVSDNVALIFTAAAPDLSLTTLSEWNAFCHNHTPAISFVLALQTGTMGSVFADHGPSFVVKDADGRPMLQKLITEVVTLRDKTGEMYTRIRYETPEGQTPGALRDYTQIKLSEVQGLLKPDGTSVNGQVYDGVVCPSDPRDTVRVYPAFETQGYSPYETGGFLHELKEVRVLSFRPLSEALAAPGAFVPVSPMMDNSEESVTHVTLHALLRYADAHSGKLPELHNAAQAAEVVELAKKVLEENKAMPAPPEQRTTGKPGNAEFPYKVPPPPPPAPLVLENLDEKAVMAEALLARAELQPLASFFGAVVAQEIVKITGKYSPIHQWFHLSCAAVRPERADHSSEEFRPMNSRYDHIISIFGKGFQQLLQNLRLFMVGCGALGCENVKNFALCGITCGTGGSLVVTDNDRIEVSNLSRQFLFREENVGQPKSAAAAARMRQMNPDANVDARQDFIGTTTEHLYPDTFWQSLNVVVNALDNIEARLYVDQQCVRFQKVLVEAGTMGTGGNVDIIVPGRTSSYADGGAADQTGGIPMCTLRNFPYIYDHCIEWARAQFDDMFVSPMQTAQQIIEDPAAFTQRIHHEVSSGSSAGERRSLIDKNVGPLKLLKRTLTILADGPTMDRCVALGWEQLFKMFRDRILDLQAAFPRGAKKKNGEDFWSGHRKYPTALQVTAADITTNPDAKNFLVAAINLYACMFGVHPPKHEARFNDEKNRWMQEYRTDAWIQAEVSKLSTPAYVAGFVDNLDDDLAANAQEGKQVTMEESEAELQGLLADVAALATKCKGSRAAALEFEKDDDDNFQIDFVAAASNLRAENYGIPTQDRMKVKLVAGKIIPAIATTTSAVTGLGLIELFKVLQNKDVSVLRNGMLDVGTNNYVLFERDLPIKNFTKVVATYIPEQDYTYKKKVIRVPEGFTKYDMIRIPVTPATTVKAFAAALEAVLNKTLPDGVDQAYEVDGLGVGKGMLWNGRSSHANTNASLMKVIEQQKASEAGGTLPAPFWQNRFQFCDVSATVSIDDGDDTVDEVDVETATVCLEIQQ
# [3] = target: Sialic acid-binding Ig-like lectin 9 (Homo sapiens) (UniProt Q9Y336); test: Hs-Siglec9 ALPHAscreen SOP 20170721; conditions: 10 µM
# Trypanosoma cruzi = test: Trypanosoma cruzi phosphomannomutase and mannose-1-phosphate guanylyltransferase assay; type: functional; conditions: 10 µM
# [4] = target: T2, Arginase-2, mitochondrial (Homo sapiens) (UniProt P78540); test: in vitro enzyme assay to detect the production of urea directly proportional to the activity of Arginase II; type: functional; conditions: 33.3 µM; note: in the data most compounds retested in dose-response had high values
# T2 sequence (whole entry): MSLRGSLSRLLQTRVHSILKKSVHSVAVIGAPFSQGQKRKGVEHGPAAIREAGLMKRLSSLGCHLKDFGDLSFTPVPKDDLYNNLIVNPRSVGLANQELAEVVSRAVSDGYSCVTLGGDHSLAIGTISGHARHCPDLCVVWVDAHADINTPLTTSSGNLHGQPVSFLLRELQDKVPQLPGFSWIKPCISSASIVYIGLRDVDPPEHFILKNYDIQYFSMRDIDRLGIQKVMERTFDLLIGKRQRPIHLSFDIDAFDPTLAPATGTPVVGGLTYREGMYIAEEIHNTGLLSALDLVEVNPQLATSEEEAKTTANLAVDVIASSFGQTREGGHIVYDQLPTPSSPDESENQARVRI
# [5] = target: T3, Proteasome subunit beta (Trypanosoma cruzi) (UniProt O96673); test: Trypanosoma cruzi proteasome chymotrypsin-like activity (TcProtChymo) assay.; note: in the data most compounds retested in dose-response had high values; type: functional; conditions: 9.37 µM
# T3 sequence (whole entry): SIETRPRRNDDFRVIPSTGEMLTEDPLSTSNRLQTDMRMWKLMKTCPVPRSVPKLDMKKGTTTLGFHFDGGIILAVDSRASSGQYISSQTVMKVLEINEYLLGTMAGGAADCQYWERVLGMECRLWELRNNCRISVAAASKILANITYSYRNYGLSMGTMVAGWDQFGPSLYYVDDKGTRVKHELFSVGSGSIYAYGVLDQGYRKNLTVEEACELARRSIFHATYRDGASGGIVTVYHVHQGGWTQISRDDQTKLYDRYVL
# Homo sapiens = species on record: Homo sapiens; test: To identify inhibition of the IFN signalling (Jak-Stat) pathway via expression of an eGFP reporter gene under the control of an IFN-stimulated response element (ISRE) containing MxA promoter.; type: functional; conditions: 30 µM
# [6] = target: T4, Tyrosyl-tRNA synthetase, putative (Trypanosoma cruzi (strain CL Brener)) (UniProt Q4DSP6); test: Trypanosoma cruzi tyrosyl tRNA synthetase (TcYRS) _High Tyrosine SOP; type: functional; conditions: 30 µM; note: in the data most compounds retested in dose-response had high values
# T4 sequence (whole entry): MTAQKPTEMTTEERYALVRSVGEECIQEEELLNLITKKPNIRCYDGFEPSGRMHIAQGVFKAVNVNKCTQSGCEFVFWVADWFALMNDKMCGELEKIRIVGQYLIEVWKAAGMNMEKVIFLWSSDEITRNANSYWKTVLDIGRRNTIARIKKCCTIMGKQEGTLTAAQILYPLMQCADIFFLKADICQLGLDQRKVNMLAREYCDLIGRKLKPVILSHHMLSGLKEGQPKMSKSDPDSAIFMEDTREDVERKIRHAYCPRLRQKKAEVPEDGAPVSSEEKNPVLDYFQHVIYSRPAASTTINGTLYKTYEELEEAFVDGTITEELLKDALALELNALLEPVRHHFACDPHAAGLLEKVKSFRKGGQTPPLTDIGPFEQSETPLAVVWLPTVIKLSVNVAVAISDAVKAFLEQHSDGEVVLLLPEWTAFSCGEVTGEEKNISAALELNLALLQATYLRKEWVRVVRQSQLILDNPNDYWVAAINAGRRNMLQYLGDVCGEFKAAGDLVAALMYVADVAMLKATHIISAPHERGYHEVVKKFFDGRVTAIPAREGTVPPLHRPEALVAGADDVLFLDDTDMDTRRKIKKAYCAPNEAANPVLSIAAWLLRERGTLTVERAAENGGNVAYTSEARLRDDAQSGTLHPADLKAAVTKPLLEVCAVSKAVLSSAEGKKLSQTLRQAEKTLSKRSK
# [7] = target: T4, Tyrosyl-tRNA synthetase, putative (Trypanosoma cruzi (strain CL Brener)); test: Trypanosoma cruzi tyrosyl tRNA synthetase (TcYRS) SOP; type: functional; conditions: 30 µM
# [8] = target: Chromo domain-containing protein 1 (Saccharomyces cerevisiae (strain ATCC 204508 / S288c) (Baker's yeast)) (UniProt P32657); test: ScCHD-1 Enzyme Inhibition Assay; type: functional; conditions: 30 µM; note: in the data most compounds retested in dose-response had high values
# Sequence of Chromo domain-containing protein 1 (Saccharomyces cerevisiae (strain ATCC 204508 / S288c) (Baker's yeast)) (P32657 whole entry, the tested form may be a part): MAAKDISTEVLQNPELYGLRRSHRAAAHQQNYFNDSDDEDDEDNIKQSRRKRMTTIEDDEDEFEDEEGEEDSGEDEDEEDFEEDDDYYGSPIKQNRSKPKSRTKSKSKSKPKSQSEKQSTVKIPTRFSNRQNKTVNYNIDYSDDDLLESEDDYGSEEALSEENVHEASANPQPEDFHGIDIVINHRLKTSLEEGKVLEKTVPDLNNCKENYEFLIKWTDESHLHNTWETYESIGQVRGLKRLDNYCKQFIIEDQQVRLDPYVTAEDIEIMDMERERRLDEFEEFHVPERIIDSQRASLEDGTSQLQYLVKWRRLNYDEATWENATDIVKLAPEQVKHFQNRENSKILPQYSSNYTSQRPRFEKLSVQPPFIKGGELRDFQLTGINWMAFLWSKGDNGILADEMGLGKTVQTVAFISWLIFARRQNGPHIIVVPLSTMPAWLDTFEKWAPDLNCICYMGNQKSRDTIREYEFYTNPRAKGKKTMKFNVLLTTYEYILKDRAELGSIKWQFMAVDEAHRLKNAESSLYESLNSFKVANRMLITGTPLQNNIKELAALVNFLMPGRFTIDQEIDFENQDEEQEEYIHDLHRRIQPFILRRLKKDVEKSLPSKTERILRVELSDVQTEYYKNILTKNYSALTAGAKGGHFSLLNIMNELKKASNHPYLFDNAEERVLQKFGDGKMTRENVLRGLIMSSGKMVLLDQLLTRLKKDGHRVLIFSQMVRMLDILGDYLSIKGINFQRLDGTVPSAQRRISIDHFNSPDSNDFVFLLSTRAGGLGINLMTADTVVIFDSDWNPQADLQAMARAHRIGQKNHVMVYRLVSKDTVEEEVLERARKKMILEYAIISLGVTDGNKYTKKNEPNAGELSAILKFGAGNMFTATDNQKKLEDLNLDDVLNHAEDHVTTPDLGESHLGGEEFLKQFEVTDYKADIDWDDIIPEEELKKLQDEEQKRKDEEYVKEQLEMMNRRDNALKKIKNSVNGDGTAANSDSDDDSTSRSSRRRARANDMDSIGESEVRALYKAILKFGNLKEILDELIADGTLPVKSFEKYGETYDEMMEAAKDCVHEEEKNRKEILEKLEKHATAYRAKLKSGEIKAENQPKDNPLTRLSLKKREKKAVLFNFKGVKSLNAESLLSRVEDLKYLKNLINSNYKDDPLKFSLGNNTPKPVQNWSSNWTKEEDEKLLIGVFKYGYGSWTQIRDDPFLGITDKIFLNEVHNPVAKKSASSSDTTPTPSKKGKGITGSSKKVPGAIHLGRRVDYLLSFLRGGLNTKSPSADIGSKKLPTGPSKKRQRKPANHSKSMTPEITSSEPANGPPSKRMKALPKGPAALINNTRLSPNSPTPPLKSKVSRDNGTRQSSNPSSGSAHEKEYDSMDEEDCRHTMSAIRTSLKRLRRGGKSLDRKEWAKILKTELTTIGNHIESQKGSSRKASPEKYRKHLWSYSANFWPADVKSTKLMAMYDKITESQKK
# Sequence of Protein translocase subunit SecA (Escherichia coli (strain K12)) (P10408 whole entry): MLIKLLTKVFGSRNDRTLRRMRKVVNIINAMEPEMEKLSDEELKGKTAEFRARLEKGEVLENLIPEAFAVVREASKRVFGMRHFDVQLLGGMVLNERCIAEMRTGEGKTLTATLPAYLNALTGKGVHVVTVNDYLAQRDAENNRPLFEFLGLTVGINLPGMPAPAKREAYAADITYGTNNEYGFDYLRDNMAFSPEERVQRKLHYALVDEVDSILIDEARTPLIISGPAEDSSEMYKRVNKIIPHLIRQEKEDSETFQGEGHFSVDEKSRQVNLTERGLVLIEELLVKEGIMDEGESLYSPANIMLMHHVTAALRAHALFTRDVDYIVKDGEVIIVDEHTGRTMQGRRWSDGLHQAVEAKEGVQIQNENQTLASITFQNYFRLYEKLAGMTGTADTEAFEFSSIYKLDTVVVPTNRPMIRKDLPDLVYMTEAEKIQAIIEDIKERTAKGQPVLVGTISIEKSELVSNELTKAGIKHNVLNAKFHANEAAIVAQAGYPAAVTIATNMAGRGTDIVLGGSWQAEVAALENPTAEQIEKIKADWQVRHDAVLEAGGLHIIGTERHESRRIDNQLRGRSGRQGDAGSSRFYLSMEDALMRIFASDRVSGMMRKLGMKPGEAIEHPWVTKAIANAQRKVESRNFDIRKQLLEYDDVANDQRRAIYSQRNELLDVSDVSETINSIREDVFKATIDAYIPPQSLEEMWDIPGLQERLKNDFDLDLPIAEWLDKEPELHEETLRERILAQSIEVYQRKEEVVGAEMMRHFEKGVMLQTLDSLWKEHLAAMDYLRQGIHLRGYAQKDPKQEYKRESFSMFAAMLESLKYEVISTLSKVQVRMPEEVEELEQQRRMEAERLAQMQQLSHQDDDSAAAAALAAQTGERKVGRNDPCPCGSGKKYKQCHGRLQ
# Sequence of Sialic acid-binding Ig-like lectin 9 (Homo sapiens) (Q9Y336 whole entry): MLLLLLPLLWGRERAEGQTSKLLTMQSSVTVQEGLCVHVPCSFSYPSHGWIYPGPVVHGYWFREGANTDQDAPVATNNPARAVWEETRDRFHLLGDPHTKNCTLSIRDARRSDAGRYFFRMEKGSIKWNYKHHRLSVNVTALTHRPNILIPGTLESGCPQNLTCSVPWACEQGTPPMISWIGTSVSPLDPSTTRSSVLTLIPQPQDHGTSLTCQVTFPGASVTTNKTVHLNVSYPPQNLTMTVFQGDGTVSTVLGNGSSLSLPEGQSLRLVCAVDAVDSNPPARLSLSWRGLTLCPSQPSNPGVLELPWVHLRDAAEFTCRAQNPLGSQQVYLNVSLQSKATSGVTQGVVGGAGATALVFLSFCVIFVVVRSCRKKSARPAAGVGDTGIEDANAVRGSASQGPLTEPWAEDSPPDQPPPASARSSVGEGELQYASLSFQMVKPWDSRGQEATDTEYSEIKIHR
SMILES,Percent Effect [1] [%],Percent Effect [2] [%],Percent Effect [3] [%],Percent Effect (Trypanosoma cruzi) [%],Percent Effect [4] [%],Percent Effect [5] [%],Percent Effect (Homo sapiens) [%],Percent Effect [6] [%],Percent Effect [7] [%],Percent Effect [8] [%]
O=C1CC(c2ccccc2)C2(CCN(Cc3ccccn3)CC2)N1 (stereo not given),0.295,22.1,-3.53,-5.25,3.2,8.33,18.5,7.73,15,-9.1
O=C(CSC1CCc2ccccc2NC1=O)NCCc1ccco1 (stereo not given),-1.93,18.9,2.64,3.98,11.5,18,16.5,3.72,17.1,-0.493
CC(C)(O)CN1CCN(C(=O)c2cccnc2O)CC1,-2.01,-2.56,5.77,7.98,2.46,9.13,-4.14,1.44,1.21,-0.501
Cc1ncncc1C(=O)Nc1cnn(CC(=O)NC2CCCC2)c1,-3.38,20,2.3,2.96,-0.443,10.8,8.96,1.06,12.5,-20.3
CN(C)c1cc(C(=O)N2CCCN(Cc3cscn3)CC2)ccn1,-2,7.79,1.09,2.05,6.76,-4.39,1.34,6.86,16.5,-5.32
O=C(C1CC1)N1CC[C@H](O)[C@@H]1Cc1ccccc1,-7.5,3.9,-3.5,-0.75,1.37,1.8,-8.68,2.9,2.5,-12.8
CC(C)c1nnc2n1CCN(C(=O)c1ccc3cc[nH]c3c1)C2,-6.11,10.7,4.04,-1.61,2.66,1.27,6.35,5.79,12.8,-9.74
CC(C)NC(=O)CC1COC2(CCN(Cc3cccs3)CC2)C1 (stereo not given),-3.1,16.9,-2.18,-3.19,1.37,4.89,-2.98,4.83,7.5,-13.3
CC(C)C(NC(=O)N1CCN(c2ccc(Cl)cc2)CC1)C(=O)NC1CC1 (stereo not given),-5.57,5.41,7.5,2.23,-3.15,16.4,21.7,4.79,19.5,-1.96
CN(C)S(=O)(=O)N1CC[C@]2(C[C@H](Oc3ncccc3F)CO2)C1,-1.29,1.3,10.8,0.0974,0,1.15,-1.45,4.74,5.13,14.3
CC(=O)N1CCC(c2cc(C(F)(F)F)n3ccnc3n2)CC1,-2.29,9.33,-6.3,0.789,0.443,16.1,6.98,7.41,-25,-32.2
Cc1ncoc1C(=O)N1CCn2c(COCC3CC3)cnc2C1C (stereo not given),-6.41,9.09,-3.19,0.487,-0.81,10.2,-4.92,7.89,12.8,-2.4
O=C(NCCOc1ccc(Cl)cc1)N1CCS(=O)(=O)CC1,-5.3,5.13,-7.37,6.1,-1.23,6.74,3.33,-0.478,10.8,-6.32
COc1cc(S(=O)(=O)N2CCc3ccc(F)cc32)cc(C(=O)O)c1OC,-7.45,10.7,12.6,-1.21,0,6.02,4.5,-3.68,-5.13,-15.2
Cc1ccn(-c2cccc(C(=O)N3CCCC(n4ccnc4C)C3)c2)n1 (stereo not given),-0.853,7.79,11.9,-9.7,-3.89,8.42,26.1,5.88,9.41,-1.96
CN(Cc1ccccc1)CC(O)Cn1cnc2c(cnn2C)c1=O (stereo not given),-1.52,17.9,-4.11,4.79,2.46,10.5,-1.98,7.18,22.9,-3.86
CS(=O)(=O)N1CCC[C@]2(C[C@@H](Oc3ncccc3F)CO2)C1,-5.48,11.7,-6.01,-0.682,4.05,10.3,-0.297,12.1,12.8,1.06
CC(C)Oc1ncccc1CNC(=O)c1ccco1,-4.42,16,0.422,0.402,5.32,13.5,7.02,5.79,17.9,-8.28
CN(C(=O)CN1CCOC(Cn2cccn2)C1)c1nccs1 (stereo not given),-7.38,18.2,0.761,4.29,-4.71,11.8,-5.33,3.92,21.2,-15
N#Cc1cccc(S(=O)(=O)NC(=O)COc2ccc3c(c2)CCC3)c1,-4.11,12.8,-9.11,6.48,-0.82,17,0.752,0.478,20.5,-4.5
COc1ncccc1CNC(=O)c1cccc(C)n1,-0.149,23.1,-18.5,6.1,-5.74,18.5,18.5,6.22,22.9,-3.56
c1cc(-c2noc(CN3CCn4c(nnc4C4CC4)C3)n2)co1,-1.2,12.8,1.91,4.04,6.15,2.13,16.4,7.18,10.8,2.97
CCN1CCC2(C=C(C(=O)NC3CC3)c3ccccc32)CC1,2.3,6.49,-1,1.13,0,-2.49,-10.8,-0.966,2.5,-3.59
